In PubChem BioAssay (NCI):
Values joined by “and” are separate entries in the source; they are usually repeats but may differ in a detail not shown here. Equal values may be shown once. About 83,000 compounds went through this panel and 20% of them were active in at least one assay; those are over-represented in the sample as a whole.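 For each line, cells grew in 96-well plates with the test compound present at a single concentration for 48 hours.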 Active and inactive are the calls of the source. The calls were made as follows: active = growth percent below 10; inactive = the rest.

Tests used:
Experiment in all cases: NCI-60 one-dose screen, 48 h (100 = growth as untreated, 0 = no growth, -100 = all killed)
Conditions in all cases: 10 µM unless noted
HCT-15 colon = test system: HCT-15 colon
HT29 colon = test system: HT29 colon
SNB-75 CNS = test system: SNB-75 CNS
SNB-19 CNS = test system: SNB-19 CNS
U251 CNS = test system: U251 CNS
PC-3 prostate = test system: PC-3 prostate
SK-MEL-5 melanoma = test system: SK-MEL-5 melanoma
UACC-62 melanoma = test system: UACC-62 melanoma
LOX IMVI melanoma = test system: LOX IMVI melanoma
SK-MEL-28 melanoma = test system: SK-MEL-28 melanoma
SK-MEL-2 melanoma = test system: SK-MEL-2 melanoma
EKVX NSCLC = test system: EKVX NSCLC
SN12C renal = test system: SN12C renal
UO-31 renal = test system: UO-31 renal
TK-10 renal = test system: TK-10 renal
ACHN renal = test system: ACHN renal
CAKI-1 renal = test system: CAKI-1 renal
A498 renal = test system: A498 renal
CCRF-CEM leukemia = test system: CCRF-CEM leukemia
MOLT-4 leukemia = test system: MOLT-4 leukemia

Measured: growth

Cc1ccc2nc(NC(=O)Nc3cccc(Cl)c3)sc2c1
inactive: HCT-15 colon 92% | HT29 colon 104% | SNB-75 CNS 108% | SNB-19 CNS 103% | U251 CNS 111% | PC-3 prostate 92.4% | SK-MEL-5 melanoma 97.2% | UACC-62 melanoma 91.2% | LOX IMVI melanoma 88.1% | SK-MEL-28 melanoma 112% | SK-MEL-2 melanoma 114% | EKVX NSCLC 87.7% | SN12C renal 103% | UO-31 renal 82% | TK-10 renal 114% | ACHN renal 105% | CAKI-1 renal 90.7% | A498 renal 144% | CCRF-CEM leukemia 89.6% | MOLT-4 leukemia 82.9%

COc1ccc(NC(=O)CSc2nnc(-c3ccc(-c4nc5ccccc5[nH]4)cc3)o2)cc1
active: SNB-19 CNS -5.58% | U251 CNS -68.2% | LOX IMVI melanoma -63.9% | SK-MEL-28 melanoma -72.3%
inactive: HCT-15 colon 18.2% | HT29 colon 18% | SNB-75 CNS 63.4% | PC-3 prostate 25.1% | SK-MEL-5 melanoma 14% | UACC-62 melanoma 17.8% | SK-MEL-2 melanoma 61.8% | EKVX NSCLC 53.2% | SN12C renal 31% | UO-31 renal 97.7% | TK-10 renal 96.8% | ACHN renal 35.4% | CAKI-1 renal 41.5% | A498 renal 147% | CCRF-CEM leukemia 50.7% | MOLT-4 leukemia 35.9%

CCOc1ccccc1[C@H]1C(C(=O)c2ccc(Cl)cc2)C2(N[C@@H]1c1ccccc1)C(=O)Nc1ccc(Cl)cc12 (stereo not given in full)
active: PC-3 prostate 9.44% | SK-MEL-5 melanoma 6.43% | SK-MEL-2 melanoma -11.2% | SN12C renal -57.3% | MOLT-4 leukemia -23.4%
inactive: HCT-15 colon 20.3% | HT29 colon 10.7% | SNB-75 CNS 30.7% | SNB-19 CNS 37.7% | U251 CNS 36.3% | UACC-62 melanoma 17.5% | LOX IMVI melanoma 13.2% | SK-MEL-28 melanoma 41.2% | EKVX NSCLC 21.5% | UO-31 renal 16.7% | TK-10 renal 61.4% | ACHN renal 22.4% | CAKI-1 renal 18.5% | A498 renal 80.9% | CCRF-CEM leukemia 26.2%

O=C1/C(=C/c2cccc3c2OCO3)Cc2c(F)cc(Br)cc21
inactive: HCT-15 colon 102% | HT29 colon 118% | SNB-75 CNS 97.1% | SNB-19 CNS 103% | U251 CNS 105% | PC-3 prostate 107% | SK-MEL-5 melanoma 101% | UACC-62 melanoma 91.8% | LOX IMVI melanoma 99.8% | SK-MEL-28 melanoma 115% | SK-MEL-2 melanoma 111% | EKVX NSCLC 94.4% | SN12C renal 111% | UO-31 renal 90% | TK-10 renal 115% | ACHN renal 108% | CAKI-1 renal 94.6% | A498 renal 152% | CCRF-CEM leukemia 103% | MOLT-4 leukemia 106%

COc1c(F)ccc(C(=O)Nc2ccc3nc(NC(=O)C4CCCN(S(=O)(=O)c5ccc(C(C)(C)C)cc5)C4)sc3c2)c1F (stereo not given)
inactive: HCT-15 colon 63.3% | HT29 colon 55.4% | SNB-75 CNS 66.4% | SNB-19 CNS 78.2% | U251 CNS 58.8% | PC-3 prostate 45.8% | SK-MEL-5 melanoma 66.5% | UACC-62 melanoma 55.9% | LOX IMVI melanoma 43.9% | SK-MEL-28 melanoma 81.3% | SK-MEL-2 melanoma 71.3% | EKVX NSCLC 59% | SN12C renal 57% | UO-31 renal 44.3% | TK-10 renal 93.6% | ACHN renal 63.4% | CAKI-1 renal 69.3% | A498 renal 84.7% | CCRF-CEM leukemia 57.9% | MOLT-4 leukemia 29.7%

COc1cc(/C=N/NC(=O)c2ccc(OCc3nc4ccc(Cl)cc4[nH]3)cc2)cc(OC)c1OC
active: SK-MEL-5 melanoma -19.9% | CCRF-CEM leukemia 3.83%
inactive: HCT-15 colon 37.4% | HT29 colon 21.4% | SNB-75 CNS 123% | SNB-19 CNS 55.5% | U251 CNS 52.8% | PC-3 prostate 35.5% | UACC-62 melanoma 16.7% | LOX IMVI melanoma 26% | SK-MEL-28 melanoma 32.4% | SK-MEL-2 melanoma 74.5% | EKVX NSCLC 33.3% | SN12C renal 48.7% | UO-31 renal 45.5% | TK-10 renal 74.9% | ACHN renal 39.1% | CAKI-1 renal 40.5% | A498 renal 121% | MOLT-4 leukemia 12.1%

Nc1nnc(-c2cncc(Br)c2)c(-c2c[nH]c3ccc(Br)cc23)n1
inactive: HCT-15 colon 37.1% | HT29 colon 35.6% | SNB-75 CNS 50.5% | SNB-19 CNS 59.5% | U251 CNS 63% | PC-3 prostate 56% | SK-MEL-5 melanoma 31.1% | UACC-62 melanoma 55.2% | LOX IMVI melanoma 43.1% | SK-MEL-28 melanoma 67.5% | SK-MEL-2 melanoma 55.4% | EKVX NSCLC 65.7% | SN12C renal 57.6% | UO-31 renal 34.8% | TK-10 renal 97.7% | ACHN renal 56.5% | CAKI-1 renal 46% | A498 renal 92.7% | CCRF-CEM leukemia 44.1% | MOLT-4 leukemia 33%

CCCCN1C(=O)/C(=C\C(=O)c2cc3ccccc3oc2=O)c2ccccc21
inactive: HT29 colon 71.2% | SNB-75 CNS 61.6% | SNB-19 CNS 91.3% | U251 CNS 88.2% | PC-3 prostate 83.3% | SK-MEL-5 melanoma 84.5% | UACC-62 melanoma 65.8% | LOX IMVI melanoma 57% | SK-MEL-28 melanoma 52.2% | SK-MEL-2 melanoma 79.8% | EKVX NSCLC 84.5% | SN12C renal 56.2% | UO-31 renal 32.1% | TK-10 renal 57.7% | CAKI-1 renal 70.8% | A498 renal 161% | CCRF-CEM leukemia 25.5%
active: HCT-15 colon 2.32% | ACHN renal 0.901% | MOLT-4 leukemia 3.77%

CC1=C(C(=O)OCc2ccccc2)C(c2ccc(N(C)C)cc2)n2c(nc3ccccc32)N1 (stereo not given)
inactive: HCT-15 colon 71.4% | HT29 colon 100% | SNB-75 CNS 61.2% | SNB-19 CNS 86.2% | U251 CNS 90.4% | PC-3 prostate 80.8% | SK-MEL-5 melanoma 71.7% | UACC-62 melanoma 42% | LOX IMVI melanoma 75.7% | SK-MEL-28 melanoma 79.9% | SK-MEL-2 melanoma 96.5% | EKVX NSCLC 46% | SN12C renal 98.2% | UO-31 renal 61.1% | TK-10 renal 99.4% | ACHN renal 88.5% | CAKI-1 renal 55.6% | A498 renal 74.5% | CCRF-CEM leukemia 105% | MOLT-4 leukemia 100%

COc1ccc(NC(=O)Cn2c(/C=C/c3cccc(OC)c3)nc3ccccc3c2=O)cc1
inactive: HCT-15 colon 70.9% | HT29 colon 51.8% | SNB-19 CNS 56.4% | PC-3 prostate 73.9% | SK-MEL-5 melanoma 92.7% | UACC-62 melanoma 57.8% | LOX IMVI melanoma 22.4% | SK-MEL-28 melanoma 89.3% | SK-MEL-2 melanoma 87.9% | EKVX NSCLC 79.6% | CAKI-1 renal 50.9% | CCRF-CEM leukemia 89.4% | MOLT-4 leukemia 97.4%
active: SNB-75 CNS -34.5% | U251 CNS -26.5% | SN12C renal -24% | UO-31 renal -74.3% | TK-10 renal -42.9% | ACHN renal -61.4% | A498 renal -42.8%

CC(=O)Nc1cccc(-n2c(COc3ccc(I)cc3)nc3ccccc32)c1
inactive: HCT-15 colon 69.6% and 108% | HT29 colon 105% and 119% | SNB-75 CNS 57.8% and 93.3% | SNB-19 CNS 93.5% and 103% | U251 CNS 81.8% and 105% | PC-3 prostate 63.3% and 107% | SK-MEL-5 melanoma 74.1% and 104% | UACC-62 melanoma 61.4% and 97.8% | LOX IMVI melanoma 85.3% and 107% | SK-MEL-28 melanoma 107% and 116% | SK-MEL-2 melanoma 82.8% and 118% | EKVX NSCLC 86% and 102% | SN12C renal 95.7% and 111% | TK-10 renal 102% and 104% | CAKI-1 renal 56.7% and 105% | A498 renal 114% and 136% | CCRF-CEM leukemia 90.4% and 96.2% | MOLT-4 leukemia 83.6% and 102%
-67.3% (active) and 90% (inactive): UO-31 renal
-78.2% (active) and 116% (inactive): ACHN renal

Cc1ccc(NC(=O)N/N=C/c2c[nH]c3ccccc23)c(C)c1
inactive: SNB-75 CNS 14.5% | SNB-19 CNS 34.7% | PC-3 prostate 27.8% | SK-MEL-28 melanoma 47.8% | SK-MEL-2 melanoma 20.5% | EKVX NSCLC 34.7% | SN12C renal 15.9% | UO-31 renal 26.6% | TK-10 renal 30.5% | ACHN renal 22.8% | CAKI-1 renal 29.1% | A498 renal 55.7% | CCRF-CEM leukemia 10%
active: HCT-15 colon 9.06% | HT29 colon -35.4% | U251 CNS 9.2% | SK-MEL-5 melanoma 5.42% | UACC-62 melanoma 8.67% | LOX IMVI melanoma -19% | MOLT-4 leukemia 6.25%

COc1ccc(-c2nc3ccc(-c4nnc(SCC(=O)Nc5ccc(/C(C)=N\O)cc5)o4)cc3[nH]2)cc1
inactive: HCT-15 colon 93.4% | HT29 colon 86.3% | SNB-75 CNS 11.8% | SNB-19 CNS 57% | U251 CNS 18.6% | PC-3 prostate 44.3% | UACC-62 melanoma 14% | LOX IMVI melanoma 33.8% | SK-MEL-2 melanoma 76.2% | EKVX NSCLC 95.3% | SN12C renal 80.1% | UO-31 renal 87.5% | TK-10 renal 111% | ACHN renal 85.9% | CAKI-1 renal 96.1% | A498 renal 166% | CCRF-CEM leukemia 55.6% | MOLT-4 leukemia 55.9%
active: SK-MEL-5 melanoma -75.7% | SK-MEL-28 melanoma -64.6%

COc1ccc2[nH]c(O)c(N=Nc3nc(-c4ccccc4)cs3)c2c1
active: SNB-75 CNS -1.94% | U251 CNS -31% | SN12C renal 2.85% | UO-31 renal 4.1% | ACHN renal -16.5% | A498 renal -34.8%
inactive: HCT-15 colon 24.9% | HT29 colon 50.5% | SNB-19 CNS 20% | PC-3 prostate 16% | SK-MEL-5 melanoma 68.8% | UACC-62 melanoma 30.8% | LOX IMVI melanoma 14.3% | SK-MEL-28 melanoma 45% | SK-MEL-2 melanoma 83.7% | EKVX NSCLC 14.4% | TK-10 renal 25.5% | CAKI-1 renal 14% | CCRF-CEM leukemia 44% | MOLT-4 leukemia 42.5%

C[C@@H]1[C@H]2C[C@@H](C[C@H]1NCc1nc3ccccc3n1C1CCCCCC1)C2(C)C
inactive: HCT-15 colon 27.3% | HT29 colon 51.4% | SNB-75 CNS 82% | SNB-19 CNS 59.3% | U251 CNS 67.2% | PC-3 prostate 37.1% | UACC-62 melanoma 47.9% | LOX IMVI melanoma 44% | SK-MEL-28 melanoma 77.5% | SK-MEL-2 melanoma 70.6% | EKVX NSCLC 68.3% | SN12C renal 39.8% | UO-31 renal 44.4% | TK-10 renal 90.8% | ACHN renal 59.5% | CAKI-1 renal 55.5% | A498 renal 88.9% | CCRF-CEM leukemia 58% | MOLT-4 leukemia 33.6%
active: SK-MEL-5 melanoma 4.99%
